{"source": "PubChem BioAssay AID651791", "about": "(National Center for Advancing Translational Sciences (NCATS), 2012)", "note": "Inconclusive results are not listed. The source made the active and inactive calls. Calls come from the whole dose curve; as a rule, active = well fitted inhibition curve with a large enough effect; inconclusive = small, poorly fitted or top-dose-only effect; inactive = no such curve, though single readings can be large or run the other way. Potency is the fitted concentration of half-maximal effect."}
{"assay": "InCell qHTS Assay for Inhibitors of the mTORC1 Signaling Pathway in MEF (Tsc2-/-, p53-/-) Cells: Hit Validation;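 note: phospho-S6 Ser235/236 signal normalized to propidium iodide cell count per well; nearly all actives have a fitted effect of over 75% in size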", "conditions": "phospho-rpS6 immunofluorescence, 24 h; activity change, negative = inhibition: at 38.3 µM (top of the series)", "units": {"activity change, negative = inhibition": "%"}}
{"smiles": "CCCN1C(=O)C(O)(CC(=O)c2ccc(CC)cc2)c2ccccc21", "note": "(configuration not stated)", "activity change, negative = inhibition": -100}
{"smiles": "Cn1nnnc1SCCCNCc1ccccc1OCc1ccc(Cl)cc1", "activity change, negative = inhibition": -12.8}
{"smiles": "CCOC(=O)Cc1ccc(NC(=O)n2ncc3cc(Cl)ccc32)cc1", "activity change, negative = inhibition": -100}
{"smiles": "COc1ccc(C(=O)c2sc(Nc3ccccc3)nc2N)cc1", "activity change, negative = inhibition": -100}
{"smiles": "CCCCOc1ccccc1C1CC(=O)Nc2ccc3ccccc3c21", "note": "(configuration not stated)", "activity change, negative = inhibition": -100}
{"smiles": "Cc1ccc(CN2C(=O)C(=O)c3cc(Br)cc(C)c32)cc1", "Potency": "18.5 µM (active)"}
{"smiles": "O=C(Nc1ccc(Cl)cc1)c1cc(S(=O)(=O)N2CCCc3ccccc32)ccc1F", "activity change, negative = inhibition": -100}
{"smiles": "CCn1c(=O)sc2cc(NS(=O)(=O)c3ccc(F)c(C)c3)ccc21", "activity change, negative = inhibition": -100}
{"smiles": "COc1cc(-c2ccno2)ccc1S(=O)(=O)N1CCN(c2cc(C)ccc2C)CC1", "activity change, negative = inhibition": -100}
{"smiles": "O=c1oc2ccccc2cc1-c1cn2cc(Cc3ccccc3F)sc2n1", "activity change, negative = inhibition": -100}
{"smiles": "COc1ccc(-c2noc(CSc3nc(N)cc(=O)[nH]3)n2)cc1", "activity change, negative = inhibition": -100}
{"smiles": "CCOc1ccccc1Nc1nc(-c2cccc(Cl)c2)c2c(n1)-c1ccccc1OC2", "activity change, negative = inhibition": -100}
{"smiles": "Cc1cc(Cl)ccc1NC(=O)CN1C(=O)C(=O)c2ccccc21", "activity change, negative = inhibition": -16}
{"smiles": "CCCS(=O)(=O)c1c(S(=O)(=O)CCC)c2cc(C(C)(C)C)ccn2c1C(=O)c1ccc(OC)c(OC)c1", "activity change, negative = inhibition": -100}
{"smiles": "Cc1ccccc1CN1C(=O)C(O)(CC(=O)c2cccc(Br)c2)c2ccccc21", "note": "(configuration not stated)", "activity change, negative = inhibition": -100}
{"smiles": "CC(C)(C)c1ccc(S(=O)(=O)N2CCC(c3ccncc3)CC2)cc1", "activity change, negative = inhibition": -29.8}
{"smiles": "CCc1ccc(NC(=O)C2CCCN(S(=O)(=O)c3c(C)noc3/C=C/N(C)C)C2)cc1", "note": "(configuration not stated)", "Potency": "14.7 µM (active)"}
{"smiles": "COc1ccc(CCNC(=O)c2ccc3c(c2)N(Cc2ccccc2)CCS3)cc1OC", "activity change, negative = inhibition": -100}
{"smiles": "O=C(Nc1ccc(Cl)c(C(F)(F)F)c1)c1ccc2c(c1)CCN2S(=O)(=O)c1ccccc1", "activity change, negative = inhibition": -100}
{"smiles": "CCOc1ccc(-c2nc(SCC(=O)c3ccccc3)n[nH]2)cc1", "activity change, negative = inhibition": -2.9}
{"smiles": "COc1ccc(CCCc2nnc(SCC(=O)Nc3ccc(OC)cc3)o2)cc1", "activity change, negative = inhibition": -100}
{"smiles": "Cc1ccc(N(CC(O)Cn2c3ccccc3c3ccccc32)S(=O)(=O)c2ccc(F)cc2)cc1", "note": "(configuration not stated)", "activity change, negative = inhibition": -64.5}
{"smiles": "CCc1ccc(-c2nc(CSCC(=O)NCc3ccc(C)cc3)c(C)o2)cc1", "activity change, negative = inhibition": -100}
{"smiles": "CC1C(=O)Nc2ccc(S(=O)(=O)Nc3ccccc3Br)cc2NC1=O", "note": "(configuration not stated)", "activity change, negative = inhibition": -100}
{"smiles": "CCOCc1cc(CN2CCN(c3ccccc3OC)CC2)c(O)c2ncccc12", "Potency": "2.07 µM (active)"}
{"smiles": "CCS(=O)(=O)c1ncc(Cl)c(C(=O)NCc2ccc(OC)cc2)n1", "Potency": "4.65 µM (active)"}
{"smiles": "COc1ccc(Cl)cc1NC(=O)CSc1nc(-c2ccco2)cc(C(F)(F)F)n1", "activity change, negative = inhibition": -100}
{"smiles": "O=C(Nc1cccc(NC(=O)c2ccccc2Cl)c1)c1cccc(Br)c1", "activity change, negative = inhibition": -100}
{"smiles": "CCCCS(=O)(=O)c1nc(-c2ccc(Br)cc2)cc(-c2ccccc2)c1C#N", "Potency": "16.5 µM (active)"}
{"smiles": "Cc1cccc(NS(=O)(=O)c2ccc3[nH]c4c(c3c2)CCCCCC4)c1", "activity change, negative = inhibition": -100}
{"smiles": "Cc1cccc(NC(=O)c2c(NC(=O)C(F)(F)F)sc3c2CCCCC3)c1", "activity change, negative = inhibition": -100}
{"smiles": "Cc1c(C(=O)OC2CCC(C)CC2)[nH]c2c1C(=O)CC(c1ccccc1Cl)C2", "note": "(configuration not stated)", "activity change, negative = inhibition": -100}
{"smiles": "CS(=O)(=O)N(CC(=O)NCCc1ccccc1)c1cc(C(F)(F)F)ccc1Cl", "activity change, negative = inhibition": -100}
{"smiles": "CCc1nnc(NC(=O)c2nc(S(=O)(=O)Cc3cccc(C)c3)ncc2Cl)s1", "Potency": "4.14 µM (active)"}
{"smiles": "CCOC(=O)c1c(NC(=O)COc2ccc(OC)cc2)sc(C(=O)N(CC)CC)c1C", "activity change, negative = inhibition": -100}
{"smiles": "CCCCNC(=O)c1ccc2c(c1)N=C(CC)c1ccccc1S2", "activity change, negative = inhibition": -16}
{"smiles": "CCOc1ccc(-c2cnc(NCc3ccc(C(F)(F)F)cc3)n2C)cc1", "activity change, negative = inhibition": -100}
